Numbering of substitutions follows the chain as printed. Over roughly 24,000 sequences, “enrichment r” has its median near 0.99; the highest 2% begin near 3.7. The full list was thinned out, with the highest values kept by preference.
T1: UNK ZnF1-3 (human, UniProt Q9C0B0 31-174)
T1 sequence: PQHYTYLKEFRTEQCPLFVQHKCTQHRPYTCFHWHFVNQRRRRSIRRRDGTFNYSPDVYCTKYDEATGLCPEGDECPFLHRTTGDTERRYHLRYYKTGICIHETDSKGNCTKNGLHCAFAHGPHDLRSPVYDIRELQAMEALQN

B1: chr2:47387610:47387611:-_ENSG00000143933_ENST00000272298|hu_mus|FALSE|FALSE (ssRNA)
RNA: GGGAGUUCUACAGUCCGACGAUCUCCACGCAGAGUUACAGCUCCACACUUCAACAACAACAUGCUGACAGUUCCUAAAAGCUACUUUAAAAAAGGCAUAACCCAGAUGUUCCCUCAUUGGACCAACUCCAUCUAAGUUUAGAUCAACAGAGGAUUGAGCAUCA
B2: chr8:104447970:104447971:+_ENSG00000164934_ENST00000297579|hu_hu|hu_hu_hu_mus_False|88_98 (ssRNA)
RNA: GGGAGUUCUACAGUCCGACGAUCAUACACUUCCCUGCUUCGACUUUUGUCUACAGGAAAGAUUCUAAUAGACUUAUCAAAGCUGGCAGACACAAAUUCCUUCCCAGUGGGAGAGUAGUCCACAUCAAGUACUGCAGACACGUGCAACAGAGGAUUGAGCAUCA
B3: chr3:150289932:150289933:+_ENSG00000144895_ENST00000460851|hu_hu|hu_hu_hu_mus_False|28_58 (ssRNA)
RNA: GGGAGUUCUACAGUCCGACGAUCCUUGUAGUUUUUAACAUCCCAUACUUCCAUUUGUCCUCGAAGAUUUCCAAAUCCAGCUAAUACUAAUAUAUGUCCAUGAGGGCUAUAGUAGGCUGCGUUGCGAGGACCAGUCCCAAAGUCCAACAGAGGAUUGAGCAUCA
B4: chr13:51516861:51516862:+_ENSMUSG00000067586_ENSMUST00000087978|mus_mus|FALSE|FALSE (ssRNA)
RNA: GGGAGUUCUACAGUCCGACGAUCCUUGGUGACAUAGAGAAGGGCAAGGCCAAUGAUGGAGCAGAACUUCUUGGCAGUGACCUAUAUACACCAGGAGUGACAUGAGGGGAAGUCUUUAGUUAGUCAGACCAGGGUUACCUAAGGCAACAGAGGAUUGAGCAUCA
B5: chr19:5940991:5940992:-_ENSMUSG00000024833_ENSMUST00000025752|mus_hu|FALSE|FALSE (ssRNA)
RNA: GGGAGUUCUACAGUCCGACGAUCGUUCACACAGACACAGCCGAGGACAUCCUUCACGAAGUACCUCAGCUCUGACGGGAUGAUGAGGACAUCUGGGGUGACAGGCAGCUGUGCGUAAACAUAGAACGACUCAUAGUCAAUGGCCAACAGAGGAUUGAGCAUCA
B6: chr6:168291551:168291552:+_ENSG00000130396_ENST00000400822|hu_mus|motif|central (ssRNA)
RNA: GGGAGUUCUACAGUCCGACGAUCAUGUUUCUUCAUUUUCUUUGGGAUGUAGUCCGGUGGUCUCCUCUUCAACUGAAAGACGGAAAUCCCUUUGUCACUUGGCCAUUCCCUGAAGAUUUGUAAAGGACAUUCAUCAUCGUCAAGCAACAGAGGAUUGAGCAUCA
B7: chr16:50257146:50257147:+_ENSG00000121274_ENST00000436909|hu_mus|FALSE|FALSE (ssRNA)
RNA: GGGAGUUCUACAGUCCGACGAUCUAUCCGGAUGCCAGUCUUUAAGUAAUUGAAGUGCCGUCCAUAUAAUUCAAAAAACUCUAUUAAGAGAACACCAUAGUUUGUAUUGGGGAUGCAAGCAUCUUCCCUGGGAUGUAACUGAAGCAACAGAGGAUUGAGCAUCA
B8: chr1:39494447:39494448:+_ENSG00000168653_ENST00000372967|hu_mus|hu_hu_hu_mus_False|18_18 (ssRNA)
RNA: GGGAGUUCUACAGUCCGACGAUCGCACCGAGCGGCGUUCUUAUAGGGCUGUUCUGCGCUUAGGAACAUAAAGUGCCGGUCCAGGCUGAUGCCCAGCUUUUUCUGUAUGUCAAGGAAAGGCAUGGCCCUGCAGUGCCCUUGUCACAACAGAGGAUUGAGCAUCA
B9: chrX:140365796:140365797:-_ENSMUSG00000031285_ENSMUST00000033642|mus_mus|mus_mus_mus_hu_False|8_58 (ssRNA)
RNA: GGGAGUUCUACAGUCCGACGAUCCUUCUCAUUACUCAGUGCCUGCAAGGUUCUGGUUCGGUAGAAGCUACAGUGGGCACUAUGAGUGGGGCUAGGCAACCCAUUCAUCCGGGAGCCUCGCAUGUUCCUAGAUGCUUUAUCUCUCAACAGAGGAUUGAGCAUCA
B10: chr3:10015032:10015033:+_ENSMUSG00000027533_ENSMUST00000029046|mus_mus|mus_mus_mus_hu_True|1_38 (ssRNA)
RNA: GGGAGUUCUACAGUCCGACGAUCGUUUUUACCAUCACAAGUGAUGAUACAAUCUGGCUUGGCCAUUGCGCCCAUUUUUCGCAAAGCUAUUCCCACUCCUAGCUCUUUCAUGUAUUCAUCAAAGCCUUUGCUGUCCAUCAGGCGCAACAGAGGAUUGAGCAUCA
B11: chr4:6320793:6320794:+_ENSMUSG00000028249_ENSMUST00000103008|mus_mus|FALSE|FALSE (ssRNA)
RNA: GGGAGUUCUACAGUCCGACGAUCAGUAGGCAUGAUUGUGAUGGUAACCACAGUCCCAGCUGUUGACAGUAUAUCUGCAAUCUGAGCAUCCUUCAAGCCAAUGACGUUCUGUCCGUUGAUCUCACAGAUGUGGUGAUCAGUGAGCAACAGAGGAUUGAGCAUCA
B12: chr7:135612270:135612271:-_ENSG00000105887_ENST00000393085|hu_mus|hu_hu_hu_mus_False|8_18 (ssRNA)
RNA: GGGAGUUCUACAGUCCGACGAUCGUUUUUUUCUGAGAUGUUAAAUAGUACUUCAGUGGAAAACAAAACUUAACCUUUUAUUAAUGCGUGUUGUACCAAAAGCAGACAUUUUAGCUUGCUUCCUUUACUCAAAAUAUCAUUAAGCAACAGAGGAUUGAGCAUCA
B13: chr3:142455598:142455599:-_ENSMUSG00000004591_ENSMUST00000043812|mus_mus|FALSE|FALSE (ssRNA)
RNA: GGGAGUUCUACAGUCCGACGAUCGUAGAGCAUUUGAUCAAAUUAUUUGUGAGACUUUUGAGGUACAGCUUUAGUGUUAUAAUAACUUUUUAUAAAAUAUAGACUGUUUUAUCAAAAAUAUUUAUACAUUCUGUUACAAUAUAUCAACAGAGGAUUGAGCAUCA
B14: chr2:174291214:174291215:-_ENSMUSG00000016257_ENSMUST00000016401|mus_hu|FALSE|FALSE (ssRNA)
RNA: GGGAGUUCUACAGUCCGACGAUCUUGAUCAAGUCACAUAGCCUUACACCAACUUAUCAAAAAAAAAAAAAAAAAAACUACCCAAAAUAUAGUUGUAUUUUUAAAAUAACAAAUAAAUAUAUAGUCAGUUUGGAGAGACCUGGACAACAGAGGAUUGAGCAUCA
B15: chr20:57609950:57609951:-_ENSG00000101166_ENST00000355937|hu_hu|FALSE|FALSE (ssRNA)
RNA: GGGAGUUCUACAGUCCGACGAUCUGUUUUGAUCAAGUCACAUAGCCUUACACCAACUUAUCAAAAAAAAAAAAAAAAAAACUACCCAAAAUAUAGUUGUAUUUUUAAAAUAACAAAUAAAUAUAUAGUCAGUUUGGAGAGACCCAACAGAGGAUUGAGCAUCA
B16: chr22:42024162:42024163:+_ENSG00000196419_ENST00000405878|hu_hu|FALSE|FALSE (ssRNA)
RNA: GGGAGUUCUACAGUCCGACGAUCCUCAUCUUCACUCUGAGAUUCAAACAUAGCCUUGGAGGCAUCAACCAAAAAAAUCAAACUAUCUCUUCCUGAAUAUUUAUAGUCUCCACUUGCUUCAAGGUUCUCUUCUUGUUCUUCCUCCAACAGAGGAUUGAGCAUCA
B17: chr2:174291214:174291215:-_ENSMUSG00000016257_ENSMUST00000016401|mus_hu|motif|central (ssRNA)
RNA: B14 RNA with U78G, A79G
B18: chr2:202488911:202488912:-_ENSG00000155755_ENST00000286196|hu_hu|FALSE|FALSE (ssRNA)
RNA: GGGAGUUCUACAGUCCGACGAUCUUUUAACAUUUUUCAUAAUAUUGAGAGAUGUUUCAGUAUUAUAUAAUCAAAAAAUCUAUUACAAAUACACAUGUAUACAUCUUAUAAAAAUACAUUUAAAAACAAAAAUGGGACAAAUACCAACAGAGGAUUGAGCAUCA

These binders were tested against T1, UNK ZnF1-3 (assay: nsRBNS (natural sequence RNA bind-n-seq); RBNS binding buffer (assumed for nsRBNS): 25 mM Tris pH 7.5, 150 mM KCl, 3 mM MgCl2, 0.01% Triton X-100, 500 ug/ml BSA, 20 U/ml SUPERase-In, 4 C; UNK is unkempt and MSI1 is Musashi-1; names of the RNAs are library labels; protein concentration not given here; high values mean tight binding).
For B1, the binding signal was 1.21 enrichment R. B2 was tested, and the binding signal was 0.947 enrichment R. In the case of B3, the binding signal is reported as 1.1 enrichment R. Binder B4 has a binding signal of 1.32 enrichment R. Work on B5 yielded a binding signal of 1.51 enrichment R. B6 was tested, and the binding signal was 0.653 enrichment R. In the case of B7, the binding signal is reported as 1.63 enrichment R. With B8 the binding signal was 0.805 enrichment R. With B9 the binding signal was 0.475 enrichment R. B10 gave a binding signal of 0.702 enrichment R. Work on B11 yielded a binding signal of 0.725 enrichment R. With B12 the binding signal was 0.545 enrichment R. With B13 the binding signal was 0.537 enrichment R. Binder B14 has a binding signal of 7.95 enrichment R. With B15 the binding signal was 5.71 enrichment R. For B16, the binding signal was 1.1 enrichment R. B17 was tested, and the binding signal was 8.06 enrichment R. B18 showed a binding signal of 1.78 enrichment R.
